Laboratory results reported in PubChem BioAssay AID602193 (The Scripps Research Institute Molecular Screening Center, 2012).
Out of some 1,600 compounds screened, about 410 (26%) were called active. The entries come from a sample that favours actives as a whole. Values without a mark were called inactive.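 How the source made its calls: active means mean inhibition over triplicates above the low-control well mean plus 3 SD, set per campaign (cut at about 13% in these data); inactive means the rest.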

assay: forskolin-stimulated cAMP inhibition in U2OS – cell-based, TR-FRET, triplicate, counter-screen for MC4R biased antagonist project (AID 602193); conditions: parental U2OS, LANCE TR-FRET, at 6.5 µM, hits give high values;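 further: signal is single emission at 671 nm which falls as cellular cAMP rises; 0% = forskolin-stimulated wells and 100% = buffer without forskolin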

| SMILES | inhibition |
| --- | --- |
| Cc1cccc(N2C(=O)NC(=O)/C(=C\c3cnn(-c4ccccc4)c3)C2=O)c1 | 14.2% (active) |
| COc1cccc(N2C(=O)NC(=O)/C(=C\c3ccc([N+](=O)[O-])s3)C2=O)c1 | 0.64% |
